# miR122 inh: miR-122 suppressors via Renilla sensor increase, primary screen, cell-based, Huh7 psiCHECK-miR122, Renilla luciferase, single point. 48 h. activation, % at 12.5 µM. hit rate 0.14% among 340,000;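 active = mean activation of 30% or more, with every replicate also reaching 30%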;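 note: 0% = median of neutral control wells and 100% = median of positive control wells; higher luciferase signal means stronger suppression of miR-122 activity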
# An asterisk follows results filed as active. The sample as a whole holds a higher share of hits than the screen did.
SMILES,miR122 inh
COc1ccc(NS(=O)(=O)c2cc(NC(=O)c3ccc(=O)[nH]c3)ccc2N2CCCC2)cc1,-154.6
O=S(=O)(Nc1nccs1)c1ccc(NS(=O)(=O)c2cccs2)cc1,38.6*
CCCCCCCN(C(=O)CCl)c1cccc(C)c1,66.3*
C[C@H]1CN([C@@H](C)CO)C(=O)c2cc(/C=C/c3ccccc3)cnc2O[C@H]1CN(C)C(=O)C1CCOCC1,-9.0
C[C@H]1CN([C@@H](C)CO)C(=O)c2cc(C#Cc3cccc(F)c3)cnc2O[C@@H]1CN(C)CC1CCOCC1,3.9
COCC(=O)Nc1ccc2c(c1)OC[C@H](C)N(C(C)=O)C[C@H](C)[C@H](OC)CN(C)C2=O,-2.0
CCCNC(=O)C[C@@H]1CC[C@@H]2[C@H](COc3ccc(NS(=O)(=O)c4ccccc4C)cc3C(=O)N2C)O1,66.7*
CO[C@H]1CN(C)C(=O)c2cc(NC(=O)Nc3ccccc3)ccc2OC[C@@H](C)NC[C@@H]1C,0.1
C[C@@H]1CN([C@@H](C)CO)C(=O)c2cccc(NC(=O)Nc3ccc(F)cc3)c2O[C@H]1CN(C)Cc1ccc(C(F)(F)F)cc1,-91.4
COc1ccc(S(=O)(=O)Nc2cc3c4c(oc3c3ccccc23)CCCC4=O)cc1,-127.5
COCC(=O)N(C)C[C@H]1Oc2cc(Br)ccc2S(=O)(=O)N([C@@H](C)CO)C[C@H]1C,6.8
C[C@@H]1CN([C@@H](C)CO)S(=O)(=O)c2ccc(-c3ccc(C(=O)N(C)C)cc3)cc2O[C@H]1CN(C)C(=O)C1CCOCC1,-11.5
CC(=O)Nc1ccc(C(=O)Nc2ccc(S(=O)(=O)NCC3CCCO3)cc2)cc1 (stereo not drawn),-97.4
COc1cccc(-c2ccc3c(c2)O[C@H](CN(C)C(=O)C2CCCCC2)[C@@H](C)CN([C@H](C)CO)S3(=O)=O)c1,-27.8
C[C@@H]1CN([C@@H](C)CO)C(=O)c2cc(C#Cc3ccccc3F)cnc2O[C@@H]1CN(C)S(=O)(=O)c1ccccc1,9.5
COc1cccc(-c2ccc3c(c2)O[C@H](CN(C)C(=O)C2CCCCC2)[C@@H](C)CN([C@@H](C)CO)S3(=O)=O)c1,-40.8
C[C@@H]1CN([C@@H](C)CO)C(=O)c2cc(C#CC3CCCC3)cnc2O[C@H]1CN(C)C(=O)C1CCC1,1.2
CCCNC(=O)N(C)C[C@H]1Oc2ncc(/C=C/c3ccccc3)cc2C(=O)N([C@@H](C)CO)C[C@@H]1C,-0.4
Cc1ccc(S(=O)(=O)NCCC(C)C)cc1[N+](=O)[O-],-232.1
CCC(=O)N(C)C[C@H]1Oc2ncc(C#CC3(O)CCCC3)cc2C(=O)N([C@H](C)CO)C[C@@H]1C,-6.0
CCC(=O)Nc1ccc2c(c1)OC[C@H](C)N(C(=O)c1ccncc1)C[C@@H](C)[C@H](OC)CN(C)C2=O,-6.9
Cc1ccc(S(=O)(=O)N(C)C[C@@H]2Oc3cc(-c4cccc(F)c4)ccc3S(=O)(=O)N([C@H](C)CO)C[C@@H]2C)cc1,2.6
COC(=O)C[C@@H]1CC[C@@H]2[C@@H](COc3ccc(NS(=O)(=O)c4ccccc4F)cc3C(=O)N2C)O1,41.7*
Cc1ccc(S(=O)(=O)N(C)C[C@@H]2Oc3cc(C#CC4CCCC4)ccc3S(=O)(=O)N([C@H](C)CO)C[C@H]2C)cc1,-3.1
C[C@H](CO)N1C[C@H](C)[C@H](CN(C)C(=O)c2ccccc2F)Oc2ncc(-c3ccncc3)cc2C1=O,7.7
SMILES,miR122 inh
CCn1nc(C)cc1-c1nnc(Sc2ncc([N+](=O)[O-])s2)n1C,44.9*
C[C@@H]1CN([C@@H](C)CO)C(=O)c2cc(-c3ccc(F)cc3)cnc2O[C@H]1CN(C)Cc1ccccn1,-0.3
CCCC(=O)Nc1ccc2c(c1)C(=O)N(C)C[C@@H](OC)[C@H](C)CN[C@@H](C)CO2,-1.0
C[C@H]1CN([C@@H](C)CO)C(=O)c2cc(-c3cccc(C#N)c3)cnc2O[C@H]1CN(C)Cc1ccccc1,6.4
CCCC(=O)Nc1ccc2c(c1)C(=O)N(C)C[C@H](OC)[C@@H](C)CN[C@@H](C)CO2,4.4
C/C=C/c1ccc2c(c1)O[C@H](CN(C)C(=O)c1ccc3c(c1)OCO3)[C@@H](C)CN([C@@H](C)CO)S2(=O)=O,-14.1
CNC[C@H]1Oc2ncc(-c3ccc(C#N)cc3)cc2C(=O)N([C@@H](C)CO)C[C@H]1C,0.4
C[C@H]1CN([C@@H](C)CO)S(=O)(=O)c2ccc(C#Cc3ccncc3)cc2O[C@H]1CN(C)C(=O)C1CCCCC1,-42.4
CC(C)CC#Cc1cnc2c(c1)C(=O)N([C@@H](C)CO)C[C@H](C)[C@@H](CN(C)C(=O)Nc1cccc(F)c1)O2,5.0
CC(=O)NC(c1ccc(C)cc1)c1cc(Cl)c2cccnc2c1O (stereo not drawn),30.8*
N/C(Cc1cccc2ccccc12)=N\OC(=O)c1ccc2c(c1)OCO2,-103.4
C/C=C/c1cnc2c(c1)C(=O)N([C@H](C)CO)C[C@@H](C)[C@@H](CN(C)C(=O)c1cccnc1)O2,0.3
CO[C@H]1CN(C)C(=O)c2cc(NC(=O)c3nc4ccccc4s3)ccc2OC[C@H](C)N(Cc2ccncc2)C[C@H]1C,-9.5
CC(C)CC#Cc1cnc2c(c1)C(=O)N([C@@H](C)CO)C[C@@H](C)[C@H](CN(C)Cc1ccc(F)cc1)O2,5.8
CCC(=O)Nc1ccc2c(c1)OC[C@@H](C)N(C(=O)CN1CCOCC1)C[C@H](C)[C@H](OC)CN(C)C2=O,-2.6
CCNC(=O)C[C@@H]1CC[C@@H]2[C@@H](COc3ccc(NC(=O)C4CCCCC4)cc3C(=O)N2C)O1,33.3*
